Results published in PubChem BioAssay (Tox21).
Where “and” joins values, the source holds several entries; their conditions need not be identical. Equal entries are not always repeated. Records with an inconclusive call do not appear. Where a structure was tested more than once in an assay, its records may differ in their call. Calls of active or inactive are those of the source. Unless noted, the call rests on the fitted dose curve; in most records, active means well fitted curve in the direction sought with a large enough effect in the repeat runs; inconclusive means weak or mixed curves; inactive means no such curve, though single readings can be large; an effect the other way counts as inactive or inconclusive.

Assays:
[1] = qHTS assay to identify small molecule agonists of H2AX (AID 1224845; active means well fitted activation curve with a large enough effect in the signal ratio in the repeat runs, not every such curve was filed as active; the % refers to the signal ratio)
Method in brief: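 Wild-type CHO-K1 cells, plated overnight, exposed 3hr at 37C to 15 concentrations (0.76% DMSO final). Lysed, then HTRF anti-pH2AX (S139) cryptate and anti-H2AX-d2 antibodies, 24 hr room temperature; 665/620 nm emission read.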

[2] = qHTS assay to identify small molecule agonists of the hypoxia (HIF-1) signaling pathway (AID 1224846; active means well fitted activation curve with a large enough effect in the signal ratio in the repeat runs, not every such curve was filed as active; the % refers to the signal ratio)
Method in brief: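 A low-serum medium (0.5% dialyzed FBS) holding 2,000 HRE-bla ME-180 cells per well is preincubated for 5 hrs, dosed with compounds by pintool, and kept a further 17 hrs at 37C, 5% CO2 before CCF4-AM FRET detection of beta-lactamase.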

[3] = qHTS assay to identify small molecule agonists of H2AX - cell viability counter screen (AID 1224847; calls by dose curve; further: top concentration of the series differs between compounds; nearly all actives have a fitted effect of over 30% in size)
Method in brief: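 Viability of CHO-K1 (wild type) cells after 3 hr compound exposure was measured by CellTiter-Glo luminescence.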

[4] = qHTS RealTime-Glo MT Cell Viability Assay in HepG2 cells - 24 hour (AID 1224867); further: nearly all actives have a fitted effect of over 50% in size
Method in brief: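 HepG2 cells (600/well) were dispensed with RealTime-Glo reagents, incubated 5 h at 37 °C, then treated with compounds in DMSO for up to 40 h. Nonlytic NanoLuc luminescence reflecting viable cells was read at each stated time point.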

[5] = qHTS RealTime-Glo MT Cell Viability Assay in HEK293 cells - 32 hour (AID 1224868); further: nearly all actives have a fitted effect of over 50% in size; further: potency means the concentration at half of the fitted maximal effect
Method in brief: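 HEK293 cells seeded with NanoLuc/prosubstrate reagent, rested 5 h at 37 C, then dosed and kept at 37 C up to 40 h. Nonlytic real-time luminescence from viable cells read at 0, 8, 16, 24, 32 and 40 h.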

[6] = A CellTox Green Cytotoxicity Assay to monitor cytotoxicity in HEK293 cells - 0 hour (AID 1224869); further: nearly all actives have a fitted effect of over 50% in size
Method in brief: (§1)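 Fluorescence intensity, read at 0, 8, 16, 24, 32 and 40 h of compound treatment, reflected dye binding to DNA of dead HEK293 cells; compounds (23 nL, DMSO) were added 5 h after plating cells with reagent.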

[7] = qHTS RealTime-Glo MT Cell Viability Assay in HepG2 cells - 40 hour (AID 1224870); further: nearly all actives have a fitted effect of over 50% in size
Method in brief: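 HepG2 cells (600/well) mixed with RealTime-Glo MT reagent, settled 5 h at 37 C/5% CO2 before compound addition. Nonlytic NanoLuc luminescence from viable-cell prosubstrate reduction read repeatedly during 40 h treatment at 37 C.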

[8] = A CellTox Green Cytotoxicity Assay to monitor cytotoxicity in HEK293 cells - 40 hour (AID 1224871); further: nearly all actives have a fitted effect of over 45% in size; further: potency means the concentration at half of the fitted maximal effect
Method in brief: as §1

[9] = qHTS assay to identify small molecule antagonists of the estrogen related receptor (ERR) signaling pathway from Tox21 library (AID 1224848); further: nearly all actives have a fitted effect of over 50% in size
Method in brief: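 Luminescent reporter read-out (ONE-Glo) from NTP's ERR cell line after 18 h treatment at 37 C with DMSO-dissolved Tox21 compounds; cells pre-plated 6 h beforehand at 2,000 per well.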

[10] = qHTS assay to identify small molecule agonists of the estrogen related receptor (ERR) signaling pathway from Tox21 library (AID 1224849; calls by dose curve; further: nearly all actives have a fitted effect of over 15% in size); conditions: ERR reporter cell line, ONE-Glo luciferase, 18 h
Method in brief: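 Screening used an NTP-provided ERR luciferase cell line. Compounds in DMSO were added 6 h after seeding and left 18 h at 37 C before a 30 min ONE-Glo step and luminescence reading.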
On the % scale 0 is the no-effect control and ±100 the full control effect.

O=c1ccc2ccccc2o1
inactive: outcome [1] | outcome [2] | outcome [3] | Potency [4] | Potency [5] | outcome [6] | Potency [7] | Potency [8]

O=C(O)CS
inactive: outcome [1] | outcome [3] | Potency [4] | Potency [5] | outcome [6] | Potency [7] | Potency [8]

O=C(c1ccccc1)c1ccccc1
inactive: outcome [1] | outcome [2] | outcome [3] | Potency [4] | Potency [5] | outcome [6] | Potency [7] | Potency [8]

Cc1ccc(S(=O)(=O)NC(=O)NN2CCCCCC2)cc1
inactive: outcome [1] | outcome [3] | Potency [9] | activity change, positive = activation ([10]; at 42.5 µM (top of the series)) -3.23% | activity change, positive = activation ([10]; at 92.4 µM (top of the series)) -0.537% and -0.346% | Potency [4] | Potency [5] | outcome [6] | Potency [7] | Potency [8]

CC(=O)NS(=O)(=O)c1ccc(N)cc1
inactive: outcome [1] | outcome [3] | Potency [4] | Potency [5] | outcome [6] | Potency [7] | Potency [8]

Nc1ccn([C@H]2CC[C@@H](CO)O2)c(=O)n1
inactive: outcome [1] | outcome [3] | Potency [4] | Potency [5] | outcome [6] | Potency [7] | Potency [8]

Oc1ccc(/C=C/c2cc(O)cc(O)c2)cc1
inactive: Potency [9] | Potency [4] | outcome [6] | Potency [7] | Potency [8]
active: activity change, positive = activation ([10]; at 42.5 µM (top of the series)) 132% | activity change, positive = activation ([10]; at 92.4 µM (top of the series)) 0.861% and 27.4% | Potency [5] 19.7 µM

NC(=O)c1cnccn1
inactive: outcome [1] | outcome [3] | Potency [9] | activity change, positive = activation ([10]; at 42.5 µM (top of the series)) 4.26% | activity change, positive = activation ([10]; at 92.4 µM (top of the series)) -0.224% and -0.902% | Potency [4] | Potency [5] | outcome [6] | Potency [7] | Potency [8]

Cc1ccc(O)cc1
inactive: outcome [1] | outcome [3] | Potency [4] | Potency [5] | outcome [6] | Potency [7] | Potency [8]

O=NO
inactive: outcome [1] | outcome [2] | outcome [3] | Potency [4] | Potency [5] | outcome [6] | Potency [7] | Potency [8]

Nc1ccc(S(=O)(=O)Nc2nccs2)cc1
inactive and 43.6 µM (active): Potency [8]
inactive: outcome [1] | outcome [3] | Potency [9] | activity change, positive = activation ([10]; at 42.5 µM (top of the series)) 5.51% | activity change, positive = activation ([10]; at 92.4 µM (top of the series)) -7.05% and 5.21% and 6.11% | Potency [4] | Potency [5] | outcome [6] | Potency [7]

CC(=O)Nc1nnc(S(N)(=O)=O)s1
inactive: outcome [1] | outcome [2] | outcome [3] | Potency [4] | Potency [5] | outcome [6] | Potency [7] | Potency [8]

O=C(O)c1cc(N=Nc2ccc(S(=O)(=O)Nc3ccccn3)cc2)ccc1O
inactive: outcome [3] | Potency [4] | Potency [5] | outcome [6] | Potency [7] | Potency [8]

O=C(O)CCCCCCCC(=O)O
inactive: outcome [1] | outcome [3] | Potency [4] | Potency [5] | outcome [6] | Potency [7] | Potency [8]

O=C(O)c1cccc([N+](=O)[O-])c1
inactive: outcome [1] | outcome [2] | outcome [3] | Potency [4] | Potency [5] | outcome [6] | Potency [7] | Potency [8]

O=S(=O)(O)NC1CCCCC1
inactive: outcome [1] | outcome [2] | outcome [3] | Potency [4] | Potency [5] | outcome [6] | Potency [7] | Potency [8]

CC(C)[C@@H]1CC[C@@H](C)C[C@H]1O
inactive: outcome [1] | outcome [2] | outcome [3] | Potency [4] | Potency [5] | outcome [6] | Potency [7] | Potency [8]

OC(Cn1cncn1)(Cn1cncn1)c1ccc(F)cc1F
inactive: outcome [2] | outcome [3] | Potency [9] | activity change, positive = activation ([10]; at 42.5 µM (top of the series)) 4.61% | activity change, positive = activation ([10]; at 92.4 µM (top of the series)) 8.25% and 5.79% | Potency [4] | Potency [5] | outcome [6] | Potency [7] | Potency [8]

Cn1cc[nH]c1=S
inactive: outcome [1] | outcome [3] | Potency [4] | Potency [5] | outcome [6] | Potency [7] | Potency [8]

COc1c2occc2cc2ccc(=O)oc12
inactive and 21.9 µM (active): Potency [5]
inactive: outcome [1] | outcome [3] | Potency [4] | outcome [6] | Potency [7] | Potency [8]

Cc1cc(=O)n(-c2ccccc2)n1C
inactive: outcome [1] | outcome [3] | Potency [9] | activity change, positive = activation ([10]; at 42.5 µM (top of the series)) 4.6% | activity change, positive = activation ([10]; at 92.4 µM (top of the series)) 1.91% and 2.64% | Potency [4] | Potency [5] | outcome [6] | Potency [7]
44.8 µM (active) and inactive: Potency [8]

Cc1cn([C@H]2C[C@H](N=[N+]=[N-])[C@@H](CO)O2)c(=O)[nH]c1=O
inactive: outcome [1] | outcome [3] | Potency [9] | activity change, positive = activation ([10]; at 42.5 µM (top of the series)) 1.9% | activity change, positive = activation ([10]; at 92.4 µM (top of the series)) 1.55% and -3.89% | Potency [4] | Potency [5] | outcome [6] | Potency [7] | Potency [8]

C1N2CN3CN1CN(C2)C3
inactive: outcome [1] | outcome [2] | outcome [3] | Potency [4] | Potency [5] | outcome [6] | Potency [7] | Potency [8]

NNC(=O)c1ccncc1
inactive: outcome [1] | outcome [3] | Potency [9] | activity change, positive = activation ([10]; at 42.5 µM (top of the series)) -2.18% and 2.7% | activity change, positive = activation ([10]; at 92.4 µM (top of the series)) -1.91% | Potency [4] | Potency [5] | outcome [6] | Potency [7] | Potency [8]

Cc1ccc(C)c(OCCCC(C)(C)C(=O)O)c1
inactive: outcome [1] | outcome [3] | Potency [4] | Potency [5] | outcome [6] | Potency [7] | Potency [8]

O=C(O)c1[nH]n(-c2ccc(S(=O)(=O)O)cc2)c(=O)c1N=Nc1ccc(S(=O)(=O)O)cc1
inactive: outcome [2] | outcome [3] | Potency [4] | Potency [5] | outcome [6] | Potency [7] | Potency [8]

Cc1ccccc1C(OCCN(C)C)c1ccccc1 (stereo unspecified)
inactive: outcome [1] | outcome [3] | Potency [9] | activity change, positive = activation ([10]; at 42.5 µM (top of the series)) 0.836% | activity change, positive = activation ([10]; at 92.4 µM (top of the series)) 0.151% and 0.194% | Potency [4] | Potency [5] | outcome [6] | Potency [7] | Potency [8]

CC(O)CN(CCN(CC(C)O)CC(C)O)CC(C)O (stereo unspecified)
inactive: outcome [1] | outcome [3] | Potency [4] | Potency [5] | outcome [6] | Potency [7] | Potency [8]

NC(N)=NC(=O)c1nc(Cl)c(N)nc1N
inactive: outcome [1] | outcome [3] | Potency [4] | Potency [5] | outcome [6] | Potency [7] | Potency [8]

Cn1c(=O)c2[nH]cnc2n(C)c1=O
inactive: outcome [1] | outcome [3] | Potency [4] | Potency [5] | outcome [6] | Potency [7] | Potency [8]

CCCC(O)C(CC)CO (stereo unspecified)
inactive: outcome [1] | outcome [2] | outcome [3] | Potency [4] | Potency [5] | outcome [6] | Potency [7] | Potency [8]

Nc1ccc(S(=O)(=O)c2ccc(N)cc2)cc1
inactive: outcome [1] | outcome [3] | Potency [4] | Potency [5] | outcome [6] | Potency [7] | Potency [8]

C[C@]12C=CC(=O)C=C1CC[C@@H]1[C@@H]2[C@@H](O)C[C@@]2(C)[C@H]1CC[C@]2(O)C(=O)CO
inactive: outcome [1] | outcome [3] | Potency [4] | Potency [5] | outcome [6] | Potency [7] | Potency [8]

O=C(C1CCCCC1)N1CC(=O)N2CCc3ccccc3C2C1 (stereo unspecified)
inactive: outcome [1] | outcome [3] | Potency [9] | activity change, positive = activation ([10]; at 42.5 µM (top of the series)) -13.9% | activity change, positive = activation ([10]; at 92.4 µM (top of the series)) -22.9% and -18.8% | Potency [4] | Potency [5] | outcome [6] | Potency [7] | Potency [8]

COc1ccc2[nH]cc(CCNC(C)=O)c2c1
inactive: outcome [1] | outcome [3] | Potency [9] | activity change, positive = activation ([10]; at 42.5 µM (top of the series)) 6.1% | activity change, positive = activation ([10]; at 92.4 µM (top of the series)) 9.68% and -2.51% | Potency [4] | Potency [5] | outcome [6] | Potency [7] | Potency [8]

CCCN(CCC)S(=O)(=O)c1ccc(C(=O)O)cc1
inactive: outcome [1] | outcome [3] | Potency [9] | activity change, positive = activation ([10]; at 42.5 µM (top of the series)) 3.98% | activity change, positive = activation ([10]; at 92.4 µM (top of the series)) -17.4% and 3.56% | Potency [4] | Potency [5] | outcome [6] | Potency [7] | Potency [8]

CCC1(c2ccccc2)C(=O)NCNC1=O
inactive: outcome [1] | outcome [3] | Potency [4] | Potency [5] | outcome [6] | Potency [7] | Potency [8]

Nc1ccc(O)c(C(=O)O)c1
inactive: outcome [2] | outcome [3] | Potency [9] | activity change, positive = activation ([10]; at 42.5 µM (top of the series)) -9.77% | activity change, positive = activation ([10]; at 92.4 µM (top of the series)) -1.78% and -6.73% | Potency [4] | Potency [5] | outcome [6] | Potency [7] | Potency [8]
